According to the supplement of paper PMC8540655:

Each compound was assayed on Aedes aegypti larvae (assay: larval motility relative to same well at 0 h (fraction); higher = more motile (less active compound), active = 0.4 or less). Settings: 10 µM; 2 h.
Description: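 MMV Pandemic Response Box compounds were tested at 10 µM (1% v/v DMSO) on Aedes aegypti larvae (18-24 h after hatching, about 10 per well, 96-well plates). Motility was quantified with INVAPP (200-frame movies) at 0, 2 and 24 h. Each well's motility was divided by its own 0 h score, and the median of 3 independent screens is reported.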

| Compound | larval motility |
| --- | --- |
| Fc1ccc2c(/C=C/c3nnn[nH]3)c[nH]c2c1 | 1.85 (inactive) |
| O=C(O)c1ccc(-n2nc(-c3ccccc3O)nc2-c2ccccc2O)cc1 | 0.694 (inactive) |
| CC(C)Oc1ccc(-n2cnc3cc(/C=C\c4ccc(C(C)(C)O)cc4)ccc32)cc1 | 0.656 (inactive) |
| CC(=O)N[C@H](C)C(=O)N[C@H](Cc1ccccc1)C(=O)O | 0.496 (inactive) |
| CC(=O)N1c2ccccc2NC2=C(C(=O)CC(C)(C)C2)C1c1ccc(OCc2ccccc2)cc1 (stereo not given) | 1.49 (inactive) |
| CC(C)c1cc2c(cc1S(=O)(=O)O)[C@@]1(C)CCC[C@@](C)(C(=O)O)[C@@H]1CC2 | 0.784 (inactive) |
| NC[C@H]1OB(O)c2c(OCCCO)cccc21 | 1.28 (inactive) |
| Oc1ccc(NCc2ccccc2OCc2ccccc2)cc1 | 0.844 (inactive) |
| O=C(N[C@H](Cc1cccc2ccccc12)C(=O)NCCc1c[nH]cn1)C1Cc2ccccc2C1 | 0.819 (inactive) |
| C[C@H](NC(=O)C(=O)Nc1ccccc1C(C)(C)C)C(=O)N[C@@H](CC(=O)O)C(=O)COc1c(F)c(F)cc(F)c1F | 0.777 (inactive) |
| O=C(NO)C1(CS(=O)(=O)c2ccc(Oc3ccc(Cl)cc3)cc2)CCOCC1 | 0.471 (inactive) |
| O=C(/C=C/n1cnc(-c2cc(C(F)(F)F)cc(C(F)(F)F)c2)n1)NNc1cnccn1 | 0.908 (inactive) |
| O=C(Nc1ccc(Cl)c(C(F)(F)F)c1)C(CCCl)C(=O)Nc1ccc(Cl)c(C(F)(F)F)c1 | 0.848 (inactive) |
| Cc1cc(O)c2c(c1)C(=O)c1c(I)c(O)c(I)c(O)c1C2=O | 0.851 (inactive) |
| CCc1nc2ccc(Cl)cn2c1C(=O)NCc1ccc(N2CCC(c3ccc(OC(F)(F)F)cc3)CC2)cc1 | 0.959 (inactive) |
| CCC(C)(C)c1ccc(CC(C)CN2C[C@@H](C)O[C@@H](C)C2)cc1 (stereo not given in full) | 0.895 (inactive) |
| c1cc(CN2CCCNCCNCCCNCC2)ccc1CN1CCCNCCNCCCNCC1 | 0.964 (inactive) |
| Oc1c(C(Nc2ccccn2)c2ccccc2)ccc2cccnc12 (stereo not given) | 0.721 (inactive) |
| CC(=O)O[C@H]1C[C@@]2(C)[C@@H](C[C@@H](O)[C@H]3[C@@]4(C)CC[C@@H](O)[C@@H](C)[C@@H]4CC[C@@]32C)/C1=C(\CCC=C(C)C)C(=O)O | 0.95 (inactive) |
| Fc1ccc2c(/C=C/c3cccnc3)c[nH]c2c1 | 1.04 (inactive) |

Same assay, conditions: 10 µM; 24 h

| Compound | larval motility |
| --- | --- |
| Fc1ccc2c(/C=C/c3nnn[nH]3)c[nH]c2c1 | 1.39 (inactive) |
| O=C(O)c1ccc(-n2nc(-c3ccccc3O)nc2-c2ccccc2O)cc1 | 0.808 (inactive) |
| CC(C)Oc1ccc(-n2cnc3cc(/C=C\c4ccc(C(C)(C)O)cc4)ccc32)cc1 | 1.03 (inactive) |
| CC(=O)N[C@H](C)C(=O)N[C@H](Cc1ccccc1)C(=O)O | 0.597 (inactive) |
| CC(=O)N1c2ccccc2NC2=C(C(=O)CC(C)(C)C2)C1c1ccc(OCc2ccccc2)cc1 (stereo not given) | 1.55 (inactive) |
| CC(C)c1cc2c(cc1S(=O)(=O)O)[C@@]1(C)CCC[C@@](C)(C(=O)O)[C@@H]1CC2 | 0.697 (inactive) |
| NC[C@H]1OB(O)c2c(OCCCO)cccc21 | 1.61 (inactive) |
| Oc1ccc(NCc2ccccc2OCc2ccccc2)cc1 | 1.62 (inactive) |
| O=C(N[C@H](Cc1cccc2ccccc12)C(=O)NCCc1c[nH]cn1)C1Cc2ccccc2C1 | 0.952 (inactive) |
| C[C@H](NC(=O)C(=O)Nc1ccccc1C(C)(C)C)C(=O)N[C@@H](CC(=O)O)C(=O)COc1c(F)c(F)cc(F)c1F | 1.23 (inactive) |
| O=C(NO)C1(CS(=O)(=O)c2ccc(Oc3ccc(Cl)cc3)cc2)CCOCC1 | 1.04 (inactive) |
| O=C(/C=C/n1cnc(-c2cc(C(F)(F)F)cc(C(F)(F)F)c2)n1)NNc1cnccn1 | 1 (inactive) |
| O=C(Nc1ccc(Cl)c(C(F)(F)F)c1)C(CCCl)C(=O)Nc1ccc(Cl)c(C(F)(F)F)c1 | 0.397 (active) |
| Cc1cc(O)c2c(c1)C(=O)c1c(I)c(O)c(I)c(O)c1C2=O | 1.08 (inactive) |
| CCc1nc2ccc(Cl)cn2c1C(=O)NCc1ccc(N2CCC(c3ccc(OC(F)(F)F)cc3)CC2)cc1 | 0.891 (inactive) |
| CCC(C)(C)c1ccc(CC(C)CN2C[C@@H](C)O[C@@H](C)C2)cc1 (stereo not given in full) | 0.765 (inactive) |
| c1cc(CN2CCCNCCNCCCNCC2)ccc1CN1CCCNCCNCCCNCC1 | 0.915 (inactive) |
| Oc1c(C(Nc2ccccn2)c2ccccc2)ccc2cccnc12 (stereo not given) | 1.07 (inactive) |
| CC(=O)O[C@H]1C[C@@]2(C)[C@@H](C[C@@H](O)[C@H]3[C@@]4(C)CC[C@@H](O)[C@@H](C)[C@@H]4CC[C@@]32C)/C1=C(\CCC=C(C)C)C(=O)O | 0.825 (inactive) |
| Fc1ccc2c(/C=C/c3cccnc3)c[nH]c2c1 | 0.678 (inactive) |
